From PubChem BioAssay AID1508600 (Functional Genomics Laboratory (NCATS/FGL), 2020)
Out of some 53,000 sequences screened, about 3,700 (7%) were called active.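 How the source made its calls: active means gene knockdowns whose robust z-score for IL-1 alpha signal is at least 2 or at most -2, so actives lie on both sides; inactive means the rest.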 The entries come from a sample that favours actives as a whole.

Assay: Components of the Cytosolic LPS Sensing Pathway: Gene Identification via Genome-wide siRNA Screen;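 further: robust z of the log signal after scaling to non-targeting control siRNA wells of the plate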
Conditions: RAW264.7 macrophages, IL-1a HTRF, actives lie on both sides, screened at 100 nM (by protocol), cells primed 5 h with Pam3CSK4 first
Procedure, shortened: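 Mouse macrophage line RAW264.7 is transfected with siRNA (100 nM final), grown 48h, primed with TLR ligand Pam3CSK4 5 h and given intracellular LipidA 24 h. IL-1a in supernatant is read by HTRF and viability by luminescence.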

z-score, active:
GCCAAAUGUGCGUCAUCUATT against Zdhhc25 -2.54, GCCAGCUACCGAGUCUAUUTT against Tkt 2.8, GGACCGCGUUCAAGAAGAATT against Cyp2c37 2.17, GGUGAGAGGAAGGAAGAGATT against Pcsk7 2.54, GCUAGAGACGAGAAGAUGATT against Ano10 -2.47, CCAUCAGGGUUACAAGUACTT against 6030458C11Rik -2.46, CGGGUUUAGGAGCAACCUUTT against Zdhhc4 -3.02, GAUGGUGUCUAGUGAGAGCTT against Oxct2b -2.01, CAGCAUCUUUGAUUGUCUGTT against Tssc4 2.15, GGUCACGUCAGCAAAGCAATT against B930095G15Rik -2.73, GGACAGGAUCAGAGAAAGATT against Zbtb7c -2.15, GGAUCUGGAUACUUUUCCATT against Arhgap22 -2.09, GGUGUACCAAGUGUUUUCATT against Faf2 3.08, GGUUUUUGUGGAAAUGUGGTT against Smpd4 -2.58, GAAUAGAAGGGAAGAAAGUTT against Crb3 -2.08, UCUUACACUUCGUGUUCCATT against Gpr6 3.12, GGGACAAAAGCAAUCAAACTT against H2-M11 2.06, GGAGACCUUCCAGAACACATT against Mesd 2.38, GCCUCCAGAACUCACUGCATT against Hes3 -2.04, GCUUUGAUGUCGAUGGGCUTT against Arg1 -2.01, GGACACCAAUCACAUUUGATT against Cngb3 -2.21, GGUAUGGAUCAAGGUUCUUTT against Gja6 3.21, GGGAAACACAAUUUACCUUTT against Elf1 3.18

z-score, inactive:
GGGACUCGAGUUUCAUCUATT against Casc1 0.768, CCAAUUACGAGACUCUCAUTT against Zfp786 -0.00661, GCUCCUGUAGACAGGUUAGTT against Serac1 -1.39, GGUUGUUCGUGGACACUACTT against Rpl26 -0.404, GGAUCGUAGAACACCCUUCTT against Robo2 -0.00164, GGCUGGCUUUGAACUCAAUTT against Zfp36 -1.28, GCAGUGUCUAGGACAGUCATT against Pdcd5 0.0243, GGAAAGAUUGUUUGAAGGCTT against Cask -0.252, GGCUCACAAGGAAGAGAUCTT against Cstad -0.29, GGAUUUCCUUUUAAGACUUTT against Rab3il1 -0.71, GCAUGAUCUCAGGUGUUUGTT against Timm13 -1.54, GGAAAGAUUCAAAGAACCUTT against Rpia 1.45, GGGAACUCAAAGAAGAGAGTT against Lysmd2 0.515, GGAAUUCGAUGCAUUUGUATT against Il18rap -0.34, GGACUGAGAGGGAUGGUAATT against A530016L24Rik 0.293, GCAUCAAAUAGUGGUACCUTT against Lsm14a -0.209, GGAUCAACAUGGUCUCCUCTT against Stambpl1 -1.63, GGAUUUGUAAGACUAAUCUTT against Xdh 0.00453, GCCACUCUUUAAGAAUCUATT against Abcf1 -0.552, CCCUUGAGUCAUUCUCUAATT against Gsto1 0.0391, CGCUGCUAAGAAUCAUCUATT against Ednrb 0.287, GGCCUCUUUUGGUAUUCCATT against Zfp42 0.946, GGAGGAUGGAGUCAUAUAUTT against Gm773 -0.41, GGAUUUUUGAUGAUGUGUCTT against Arfgap1 -0.795, GGAGAUCCAAGAGAAAUUUTT against Csf3r 1.18, GCUAGAGCUCACCAAAUAATT against Fam83a 0.759, GGAAGAGGAGGUGACAUACTT against Exd1 -1.15, CGGGCUCAGGUAAAACUCUTT against Ddx31 -0.217, GGAUAAAAGCAUUUGAGUCTT against Acp1 0.694, GCCAUUGACUGUACAGGUUTT against Taar4 0.74, GCUCACAUUGAGUGGUUGGTT against Ncbp3 0.542, AGAAUCUUUAAAGGAAGUCTT against Olfr325 0.229, GCUACUUGCUCAUACAAAGTT against Rag2 0.65, GCCUAAGAACGAUGACACUTT against Surf2 0.179, GUGCUUUCGUGUUUUUCAATT against Klrb1b -0.388, GGUAGUCAUACAGAUAUGUTT against Hey2 0.973, GGACCAUCCCUGUUUUAUATT against Ifrd2 -0.0712, GCUGUGCAAGGUGAGGAAATT against Rps4l 1.25, GGUCAUCAGUGAGCUGAAUTT against Rplp2 0.125, GCUAUAGCGCGGAAAUGGATT against Dclk3 -0.531, GGAGAACAAGAUCCUGGAGTT against Ccdc39 1.73, GCUGCACUUGAAAUCCGAGTT against Atg2b 1.49, GCCAGCAACCCUCUUCGUUTT against Foxo6 0.142, CGGGUGAGUGGAAAAACCATT against Atg9b -0.282, GGUCUUUGAGGAAAGAGGUTT against Hemk1 -1.59, GGAGCUGAGCAACAUCACATT against Il13 -1.35, GGUGCUUCACAGAAUGUGUTT against Olfr784 -1.8, GGUGAACGAACAUUGGUAUTT against Sorbs3 -0.614, CGUAUUAACGACAUAAGAGTT against Nckap1 -0.169, GCUCUCACCUUCAUUUGAATT against Tmem174 -1.37, CCUGUACAUUGUGUAAUGUTT against Pcdh8 0.0925, GCAGCAAUACAUCCUUCAUTT against Cdh1 1.12, GCUGAUGACCACUGAGUUUTT against Tsr2 1.34, CGUAUGCAGAACAACAUUUTT against Klhl2 1.77, CCUAGAAGCUAAUUACCAATT against Saa4 -0.946, GGGAAUUUGCUCCUGAAAGTT against Pcdhb6 -0.936, GGAUGCAGAUGCUGUGGACTT against S100a1 -0.918, GGAAGAGCUGGACUUCUUCTT against Hoxb2 1.71, GGUGUUAAGACUCAGCUCATT against Micall2 -1.49, GGUCAACAAGCAUGCAUUUTT against Wars -1.65, GCGCAUGAGUGCAAGGAUUTT against Prdm16 0.265, GGAAAACAACAUGAUCGUGTT against Nadk -0.137, CCAUGGUACUAAUGUAAAUTT against Eef1e1 0.797, GGCAUUUACCAAGUUCCUGTT against Olfr522 -1.26, GCCGUCUUUACAUUCCUGATT against Olfr605 0.8, GCGCGUGACAAGGAGGAUUTT against Ska3 1.03, GGUAGGAUGAGUUGAAGAGTT against AF366264 0.0631, GGGACAACGCACUCCAACATT against 1810024B03Rik 0.904, GGAUCCAUCCGUCUCUAAGTT against Rprd2 0.628, GGUCUACAACCAAAUCUGCTT against Clec7a -0.531, GGAAAAGAUGCCUGUAUUUTT against Sgcd -0.422, CCCUAACAUUGAGAUGAUUTT against Peg10 -0.369, GCUUUCAUAGCUGGAAACCTT against Olfr173 0.452, GCCACCUAAUUUACAAUCUTT against Ccn3 0.573, GCAGUUACAGGAAAUCGAGTT against Cdr2 -0.746, GGUGGAGAUCCGAAAGCAUTT against Ltk 0.597, GGAACGAAUUUUAGAUGCATT against Rbbp8 1.14, GGAAGGAGCUUCGAAAAAATT against Pex16 0.129, CCUGGCAGAGCAUUAUCUATT against Tmem201 0.558, GGCUGACAGACAAGAUUGUTT against Tfb1m -1.3, GGAACAGGAGAAUGACAUCTT against D5Ertd579e -1.25, GGCCAUUUUGGAUCAUACATT against Actl6a -1.06, GGUGAACUUGAGGUCACACTT against Angpt4 0.134, GGGAAGACAAGAACAACUUTT against Pitrm1 0.756, GGUUGGACUGACUAUCCAUTT against Olfr984 1.02
